Data from PubChem BioAssay (EPA / NIEHS).
Inconclusive results are not listed. Some compounds were tested as several samples or in several runs, with calls that do not always agree. Active and inactive are the calls of the source. How the source made its calls: active means hit-call score of the fitted dose curve at least 0.9, where 1 is the maximum; inconclusive means response in the unintended direction; inactive means score below 0.9.

experiment: CCTE_Mundy_HCI_iCellGluta_NOG_NeuriteLength: CCTE's Neurite Outgrowth Assay in iCellGluta cells for Neurite Length, Mundy Lab (AID 2284318)
Description: CCTE_Mundy_HCI_iCellGluta_NOG is a multiplexed, cell-based-readout assay that uses iCell GlutaNeurons from FUJIFILM Cellular Dynamics, Inc. (FCDI), human glutamatergic enriched neurons derived from induced pluripotent stem (iPS) cells, with measurements taken at 50.33 hours after chemical dosing in a microplate: 96-well plate.CCTE_Mundy_HCI_iCellGluta_NOG_NeuriteLength is one of four components of the CCTE_Mundy_HCI_iCellGluta_NOG assay. It measures neurite outgrowth related to neurite length using High Content Imaging of fluorescently labelled markers.Data from the assay component CCTE_Mundy_HCI_iCellGluta_NOG_NeuriteLength was analyzed at the endpoint CCTE_Mundy_HCI_iCellGluta_NOG_NeuriteLength in the positive analysis fitting direction relative to DMSO as the negative control and baseline of activity. Using a type of morphology reporter, loss-of-signal activity can be used to understand developmental effects.
Exposure starts 2 hours post-plating by adding 10 ul of the working solution to 90 ul of media in the wells for a 1/10 dilution. Forty-eight hours after chemical treatment cells are fixed by direct addition of 100 ul of warm (37C) Dulbecco's phosphate buffered saline (DPBS) fixative solution containing 8% paraformaldehyde, 8% sucrose, and 0.1% of 3 mg/ml Hoechst 33342 into each well. Primary antibodies are prepared by dilution in Immunocytochemical Staining Buffer (ISB), 10X Dulbecco's PBS, 0.1% Saponin, 5% Bovine Serum Albumin, 0.5% NaN3 (Sodium Azide) and betaIII-tubulin (rabbit anti-betaIII-tubulin, 1:800) followed by Alexa Fluor-488 secondary (1:500) to label neuronal cell bodies and neurites. A Cellomics ArrayScan VTi HCS Reader is used for automated image acquisition and analysis of neurite outgrowth.

Compound	outcome	AC50
CC1(C)C(C=C(Cl)Cl)C1C(=O)OC(C#N)c1ccc(F)c(Oc2ccccc2)c1 (centres undefined)	inactive	9.9 µM (active)
CC1(c2ccc(Oc3ccccc3)cc2)OC(=O)N(Nc2ccccc2)C1=O (centres undefined)	inactive	–
O=[N+]([O-])/N=C1\NCCN1Cc1ccc(Cl)nc1	–	15 µM (active)
CCC(C)(C)C(=O)OC1=C(c2ccc(Cl)cc2Cl)C(=O)OC12CCCCC2	–	21.9 µM (active)
CNC(=O)CSP(=S)(OC)OC	inactive	–
O=S(=O)(O)C(F)(F)C(F)(F)C(F)(F)C(F)(F)C(F)(F)C(F)(F)C(F)(F)C(F)(F)F	inactive	–
COP(=S)(OC)Oc1ccc([N+](=O)[O-])cc1	–	21.6 µM (active)
COP(=O)(OC)OC=C(Cl)Cl	–	12.9 µM (active)
O=C(O)COc1ccc(Cl)cc1Cl	inactive	–
O=C(O)C(F)(F)C(F)(F)C(F)(F)C(F)(F)C(F)(F)C(F)(F)C(F)(F)F	inactive	–
CC[C@H](C)[C@H]1O[C@]2(C=C[C@@H]1C)C[C@@H]1C[C@@H](C/C=C(\C)[C@@H](O[C@H]3C[C@H](OC)[C@@H](O[C@H]4C[C@H](OC)[C@@H](O)[C@H](C)O4)[C@H](C)O3)[C@@H](C)/C=C/C=C3\CO[C@@H]4[C@H](O)C(C)=C[C@@H](C(=O)O1)[C@]34O)O2 (tested in a mixture with another compound)	–	3.44 µM (active)
O=S1OCC2C(CO1)C1(Cl)C(Cl)=C(Cl)C2(Cl)C1(Cl)Cl (centres undefined)	–	8.78 µM (active)
CC(C)N(C(=O)COc1nnc(C(F)(F)F)s1)c1ccc(F)cc1	inactive	–
